Measured values as given in PubChem BioAssay (NCATS).
Results filed as inconclusive are left out. Activity calls are given as the source filed them. Calls come from the whole dose curve; as a rule, active = well fitted curve in the direction sought with a large enough effect; inconclusive = small, poorly fitted or top-dose-only effect, or another doubt; inactive = no such curve, though single readings can be large; an effect the other way counts as inactive or inconclusive.

How the values were obtained:
[1] = qHTS of pediatric cancer cell lines to identify multiple opportunities for drug repurposing: Primary screen for OHS-50 cells (AID 1347103); note: nearly all actives have a fitted effect of over 40% in size
In short: (§1)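 Cells (500-1,000/well) rested 5 h, then received compounds for 48 h; metabolically active cells were measured by CellTiter-Glo luminescence. Final concentrations spanned up to 46 µM (MIPE, 11-point) or 0.59 nM-46 µM (NPC, 8-point) in primary screens, 11-point in follow-ups.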

[2] = qHTS of pediatric cancer cell lines to identify multiple opportunities for drug repurposing: Primary screen for RD cells (AID 1347104); note: nearly all actives have a fitted effect of over 55% in size
In short: (§2)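 Phenotypic viability qHTS, 48 h compound exposure, CellTiter-Glo luminescence read-out; multi-concentration dosing so that potency and efficacy derive directly from the primary screen's curves.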

[3] = qHTS of pediatric cancer cell lines to identify multiple opportunities for drug repurposing: Primary screen for MG 63 (6-TG R) cells (AID 1347105); note: nearly all actives have a fitted effect of over 50% in size
In short: as §2

[4] = qHTS of pediatric cancer cell lines to identify multiple opportunities for drug repurposing: Primary screen for control Hh wild type fibroblast cells (AID 1347106); note: nearly all actives have a fitted effect of over 55% in size
In short: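 Viability after 48 h compound treatment at 37C, 500-1,000 cells/well, read as ATP luminescence with CellTiter-Glo. Primary screens used 11-point (MIPE, 0.78 nM-46 µM) or 8-point (NPC, 0.59 nM-46 µM) final concentrations; follow-up screens used 11-point dilutions.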

[5] = qHTS of pediatric cancer cell lines to identify multiple opportunities for drug repurposing: Primary screen for Rh30 cells (AID 1347107); note: nearly all actives have a fitted effect of over 75% in size
In short: as §1

[6] = qHTS of pediatric cancer cell lines to identify multiple opportunities for drug repurposing: Primary screen for Rh41 cells (AID 1347108); note: nearly all actives have a fitted effect of over 70% in size
In short: as §2

Measured: Potency
Potency is the fitted concentration of half-maximal effect.

CC(C)(C)c1ccc(C(O)CCCN2CCC(C(O)(c3ccccc3)c3ccccc3)CC2)cc1 (centres undefined)
inactive: all assays above

CN(C)Cc1cccc(N=C(c2ccccc2)c2c(O)[nH]c3cc(C(=O)N(C)C)ccc23)c1
active: [1] 17.2 µM

Cc1cnc(C(=O)O)c[n+]1[O-]
not listed: [6]
inactive: all other assays above

NC(=O)NN=Cc1ccc([N+](=O)[O-])o1
inactive: all assays above

CC(C)(C)OC(=O)N[C@H]1CCCCCC=C[C@@H]2C[C@@]2(C(=O)NS(=O)(=O)C2CC2)NC(=O)[C@@H]2C[C@@H](OC(=O)N3Cc4cccc(F)c4C3)CN2C1=O
not listed: [6]
inactive: all other assays above

COc1ccc2cc(-c3nc(-c4ccc(S(C)=O)cc4)[nH]c3-c3ccncc3)ccc2c1 (centres undefined)
inactive: all assays above

CC[C@@]1(O)C[C@H](O[C@H]2C[C@H](N(C)C)[C@H](O[C@H]3C[C@H](O)[C@H](O[C@H]4CCC(=O)[C@H](C)O4)[C@H](C)O3)[C@H](C)O2)c2c(cc3c(c2O)C(=O)c2c(O)cccc2C3=O)[C@@H]1C(=O)OC
not listed: [6]
inactive: all other assays above

O=c1ccn([C@@H]2O[C@H](CO)[C@H](O)[C@H]2O)c(=O)[nH]1
inactive: all assays above

O=C(NCCN1CCOCC1)c1ccc(Cl)cc1
inactive: all assays above

CC(C)OC(=O)CCCC=CC[C@@H]1[C@H](C=C[C@@H](O)COc2cccc(C(F)(F)F)c2)[C@H](O)C[C@@H]1O
active: [1] 24.3 µM | [2] 33.2 µM
inactive: [3] | [4]

CC(C)=CC[C@@H](O)C1=CC(=O)c2c(O)ccc(O)c2C1=O
active: [1] 10.9 µM | [2] 26.4 µM

O=C(O)CCc1nc(-c2ccccc2)c(-c2ccccc2)o1
inactive: all assays above

C[C@@H](O)[C@H]1C(=O)N2C(C(=O)O)=C(S[C@@H]3CN[C@H](C(=O)N(C)C)C3)[C@H](C)[C@H]12
inactive: all assays above

Nc1ncnc2c1ncn2[C@@H]1O[C@H](CO)C[C@@H]1O
inactive: [2]
active: [1] 24.3 µM

Cc1cccc(C)c1OCC(C)N (centres undefined)
inactive: all assays above

CC[C@H]1OC(=O)[C@H](C)C(=O)[C@H](C)[C@@H](O[C@H]2O[C@H](C)C[C@H](N(C)C)[C@@H]2O)[C@](C)(OC)C[C@@H](C)C(=O)[C@H](C)[C@H]2N(CCCCn3cnc(-c4cccnc4)c3)C(=O)O[C@]12C
inactive: [1]

N#Cc1ccc(NC(=O)Nc2ccccc2Br)c2n[nH]nc12
active: [1] 21.7 µM
inactive: all other assays above

Cc1c(O)cccc1C(=O)N[C@@H](CSc1ccccc1)[C@H](O)CN1C[C@H]2CCCC[C@@H]2C[C@@H]1C(=O)NC(C)(C)C
inactive: [4]
active: [1] 24.3 µM | [2] 26.4 µM | [3] 18.7 µM

Cn1c(N2CCCCS2(=O)=O)nc(C(=O)NCc2ccc(F)cc2)c(O)c1=O
inactive: all assays above

CC(=O)c1ccc(S(=O)(=O)NC(=O)NC2CCCCC2)cc1
inactive: all assays above

CC(=Cc1ccccc1)C=C1SC(=S)N(CC(=O)O)C1=O
inactive: all assays above

COc1cccc2c1CCCC2CCCN1CCN(C2CCCCC2)CC1 (centres undefined)
active: [1] 19.3 µM | [2] 26.4 µM
inactive: [3] | [4]

C[N+](C)(C)CC(=O)O
inactive: all assays above

O=C1C[C@@H](c2ccc(O)cc2)Oc2cc(O)cc(O)c21
inactive: all assays above

Cc1ccc(C(=O)Nc2cccc(C(F)(F)F)c2)cc1Nc1nc(-c2cccnc2)nc2c1cnn2C
active: [1] 21.7 µM | [2] 14.8 µM | [3] 18.7 µM | [5] 18.7 µM | [6] 18.7 µM
inactive: [4]

CCC(CC)[C@H](NC(C)=O)[C@@H]1[C@H](O)[C@@H](C(=O)O)C[C@@H]1N=C(N)N
inactive: all assays above

O=C(O)c1c(Cl)c(Cl)c(Cl)c(Cl)c1-c1c2cc(I)c(=O)c(I)c-2oc2c(I)c(O)c(I)cc12
active: [1] 7.69 µM

CC(C)(C)NC(=O)Nc1cccc(Nc2ncc(F)c(NC(C)(C)CO)n2)c1
not listed: [6]
inactive: all other assays above

O=C(CCN1CCN(C(=O)OCc2cc(Cl)cc(Cl)c2)CC1)c1ccc2[nH]c(=O)oc2c1
not listed: [6]
inactive: all other assays above

Nc1ncnc2c1nc(Cl)n2[C@@H]1O[C@H](CO)[C@@H](O)[C@@H]1O
active: [1] 15.3 µM | [2] 29.6 µM | [3] 29.6 µM | [4] 23.5 µM
